The source of these data is PubChem BioAssay.

Each structure is given as a SMILES string. Values without a mark were called inactive. For some assays here: Potency and affinity values are given separately. Active and inactive are the calls of the source. Unless noted, the rule behind the calls is not given here.

Assay [1] in a line: antimalarial activity against Dd2 strain (AID 2302;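 active = growth inhibition above 50% at the single 2 µM test dose, taken to imply half-maximal potency below 2 µM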;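 note: 0% = DMSO untreated growth and 100% = chloroquine plus artemisinin killed control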). The note with it: P. falciparum Dd2 in RBCs, LDH growth readout, 72 h; at 2 µM; active compounds read high.
Assay [2] can be described thus: HepG2 cytotoxicity, primary screen, cytotoxicity control for P. falciparum antimalarial project, cell-based, ATP luminescence (AID 2303;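 active = inhibition above 50%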;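 note: 0% = DMSO wells and 100% = digitonin-killed cells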). The note with it: HepG2 viability, 24-48 h, at 10 µM, active compounds read high.
Assay [3] concerns the target L-lactate dehydrogenase (Plasmodium falciparum (isolate CDC / Honduras)) (UniProt Q27743). The experiment in a line: PfLDH activity inhibition – cell lysate, 3D7 strain, counter-screen for P. falciparum growth inhibition project (AID 2304).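 Note: 0% = vehicle and 100% = reference inhibitor.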 To be noted: P. falciparum 3D7 crude extract, LDH APAD/NBT absorbance; at 2 µM; active compounds read high. In general terms: Counterscreens check selectivity or assay interference.

The nature of assay [4]: inhibition of 3D7 malaria parasite growth – strain 3D7 (AID 2306).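 Note: 0% = DMSO wells and 100% = chloroquine plus artemisinin control wells.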 To be noted: P. falciparum 3D7 erythrocytic growth, LDH absorbance, 72 h; at 2 µM; active compounds read high.
Assay [5] addresses Calcium-dependent protein kinase 1 (Plasmodium falciparum (isolate 3D7)) (UniProt P62344). The experiment in a line: PfCDPK1 kinase inhibitors, biochemical, TCAMS library (AID 1159585; cut-off not given, nearly all actives have IC50 up to about 0.98 µM;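 note: inhibitors leave more ATP so luminescence rises with inhibition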). To be noted: recombinant PfCDPK1, Kinase-Glo ATP depletion luminescence.
For assay [6], the target named is Plasmodium falciparum protein kinase 6 (PK6, PF3D7_1337100) (UniProt Q8IDW1). The experiment in a line: PfPK6 kinase inhibitors, biochemical, TCAMS library (AID 1159586). The note with it: recombinant PfPK6, Kinase-Glo ATP depletion luminescence. In general terms: In Kinase-Glo more light means more ATP remaining.
Sequence of Plasmodium falciparum protein kinase 6 (PK6, PF3D7_1337100) (Q8IDW1 1-305): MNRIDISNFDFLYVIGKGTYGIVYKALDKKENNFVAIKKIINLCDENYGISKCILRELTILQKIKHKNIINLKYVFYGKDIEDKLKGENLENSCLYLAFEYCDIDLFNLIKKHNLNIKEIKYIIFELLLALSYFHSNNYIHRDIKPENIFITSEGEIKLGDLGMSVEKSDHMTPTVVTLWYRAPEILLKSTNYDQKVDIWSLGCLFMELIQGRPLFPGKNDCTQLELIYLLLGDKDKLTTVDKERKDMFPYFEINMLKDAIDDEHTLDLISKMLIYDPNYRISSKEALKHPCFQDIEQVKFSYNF
In assay [7] the target is Protein kinase 7 (PK7), Plasmodium falciparum 3D7 (PF3D7_0213400) (UniProt Q7YTF7). The experiment in a line: inhibition of Plasmodium PK7 catalytic activity – biochemical, TCAMS antimalarial set, Kinase-Glo luminescence (AID 1159587). The note with it: recombinant PfPK7, Kinase-Glo ATP depletion luminescence.
Sequence of Protein kinase 7 (PK7), Plasmodium falciparum 3D7 (PF3D7_0213400) (Q7YTF7 1-343): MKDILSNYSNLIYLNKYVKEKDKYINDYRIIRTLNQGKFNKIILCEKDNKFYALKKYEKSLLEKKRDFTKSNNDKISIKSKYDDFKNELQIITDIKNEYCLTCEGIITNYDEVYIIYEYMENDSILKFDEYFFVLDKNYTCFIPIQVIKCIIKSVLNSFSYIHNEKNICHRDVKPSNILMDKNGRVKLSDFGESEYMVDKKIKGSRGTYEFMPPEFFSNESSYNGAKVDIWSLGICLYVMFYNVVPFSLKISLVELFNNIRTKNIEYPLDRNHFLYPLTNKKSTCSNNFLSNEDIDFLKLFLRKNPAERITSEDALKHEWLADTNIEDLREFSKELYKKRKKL
Assay [8] deals with Calcium-dependent protein kinase 4 (Plasmodium falciparum (isolate 3D7)) (UniProt Q8IBS5). The experiment in a line: PfCDPK4 kinase inhibitors, biochemical, TCAMS library (AID 1159588; cut-off not given, nearly all actives have IC50 up to about 0.91 µM). To be noted: recombinant PfCDPK4, Kinase-Glo ATP depletion luminescence.
Sequence of Calcium-dependent protein kinase 4 (Plasmodium falciparum (isolate 3D7)) (Q8IBS5 whole entry, looked up): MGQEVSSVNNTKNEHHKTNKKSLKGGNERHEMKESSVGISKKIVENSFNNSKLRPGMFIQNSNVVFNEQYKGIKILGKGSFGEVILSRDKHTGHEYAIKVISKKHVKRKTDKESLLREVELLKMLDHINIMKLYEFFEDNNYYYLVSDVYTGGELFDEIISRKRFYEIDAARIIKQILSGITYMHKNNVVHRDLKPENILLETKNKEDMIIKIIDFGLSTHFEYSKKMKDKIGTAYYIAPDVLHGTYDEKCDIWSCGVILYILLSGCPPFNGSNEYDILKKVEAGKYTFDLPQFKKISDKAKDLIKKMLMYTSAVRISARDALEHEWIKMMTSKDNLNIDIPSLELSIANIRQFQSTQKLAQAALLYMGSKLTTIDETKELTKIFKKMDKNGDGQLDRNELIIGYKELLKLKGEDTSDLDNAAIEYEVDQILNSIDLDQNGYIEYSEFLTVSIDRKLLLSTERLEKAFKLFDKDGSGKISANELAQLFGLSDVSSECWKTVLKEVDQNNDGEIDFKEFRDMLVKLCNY

Sequence of Calcium-dependent protein kinase 1 (Plasmodium falciparum (isolate 3D7)) (P62344 whole entry, looked up): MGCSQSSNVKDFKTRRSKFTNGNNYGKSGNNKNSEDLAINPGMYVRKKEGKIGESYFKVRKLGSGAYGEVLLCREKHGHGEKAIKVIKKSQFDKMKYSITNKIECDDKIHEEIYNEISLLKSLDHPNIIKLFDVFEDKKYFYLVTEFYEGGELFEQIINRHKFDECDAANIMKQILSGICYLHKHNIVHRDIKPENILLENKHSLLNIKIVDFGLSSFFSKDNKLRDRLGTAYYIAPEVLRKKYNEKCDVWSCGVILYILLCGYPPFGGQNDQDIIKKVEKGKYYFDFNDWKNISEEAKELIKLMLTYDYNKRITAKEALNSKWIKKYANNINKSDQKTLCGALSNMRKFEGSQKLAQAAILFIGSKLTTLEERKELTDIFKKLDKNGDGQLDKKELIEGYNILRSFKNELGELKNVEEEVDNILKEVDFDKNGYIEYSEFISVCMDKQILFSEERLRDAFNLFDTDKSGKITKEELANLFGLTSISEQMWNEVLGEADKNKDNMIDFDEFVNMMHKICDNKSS
Sequence of L-lactate dehydrogenase (Plasmodium falciparum (isolate CDC / Honduras)) (Q27743 whole entry, looked up): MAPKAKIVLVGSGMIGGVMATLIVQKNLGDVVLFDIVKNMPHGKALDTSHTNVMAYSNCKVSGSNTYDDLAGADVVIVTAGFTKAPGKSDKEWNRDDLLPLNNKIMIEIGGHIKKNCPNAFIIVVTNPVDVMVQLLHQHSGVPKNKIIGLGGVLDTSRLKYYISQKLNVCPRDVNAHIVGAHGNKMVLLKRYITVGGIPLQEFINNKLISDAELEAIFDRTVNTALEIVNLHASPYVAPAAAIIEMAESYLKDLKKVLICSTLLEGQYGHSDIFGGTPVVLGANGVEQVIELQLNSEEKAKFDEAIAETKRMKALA

As for `Cc1cnc(Nc2ccccc2)nc1N[C@@H](CCCN)C(=O)Nc1ccccc1`, the figures for the growth inhibition in assay [1] and in assay [4] were 0% and 101% (active), respectively. In addition, the figures for the inhibition in assay [2] and in assay [3] were -2% and -1%, respectively. For the same molecule, the outcome in assay [5], in assay [6], in assay [7] and in assay [8] was inactive.
As to `CCN(CC)CCN(Cc1ccc(-c2ccc(C(F)(F)F)cc2)cc1)C(=O)Cn1c(CCc2ccc(F)c(F)c2)cc(=O)c2ccccc21`, the growth inhibition is 26% in assay [1] and 95% (active) in assay [4]. The inhibition in assay [2] is 23%; in assay [3], -1%. The result in assay [5], in assay [6], in assay [7] and in assay [8] was inactive.
Regarding `COc1cccc(CNC(=O)c2cc(CNCc3ccccc3)ccc2-c2cccc(CNCc3ccc(-c4ccccc4)cc3)c2)c1`, the growth inhibition in assay [1] is 15%; in assay [4], 95% (active). The inhibition in assay [2] is 22%; in assay [3], 8%. Further, the result in assay [5], in assay [6], in assay [7] and in assay [8] was inactive.
On to `COc1cc(C2=NN(S(=O)(=O)c3c(C)cc(C)cc3C)CCCC2)ccc1Cl`, for which the growth inhibition in assay [1] is 76% (active); in assay [4], 85% (active). Besides, the values for the inhibition in assay [2] and in assay [3] were 9% and 1%, respectively. The outcome in assay [5], in assay [6], in assay [7] and in assay [8] was inactive.
`Cn1nc(-c2ccc(NC(=O)Nc3cc(C(F)(F)F)ccc3F)c(F)c2)c2cnc(NCCCn3ccnc3)nc21`: the growth inhibition was 97% (active) in assay [1] and 100% (active) in assay [4]. Moreover, the inhibition is 45% in assay [2] and 0% in assay [3]. Further, the result in assay [5], in assay [6], in assay [7] and in assay [8] was inactive.
For `O=C(Nc1cccc([N+](=O)[O-])c1)N(Cc1ccc(Cl)c(Cl)c1)C1CCNCC1`, the growth inhibition in assay [1] was -2%; in assay [4], 99% (active). The inhibition in assay [2] is 17%; in assay [3] it was -2%. For the same molecule, the outcome in assay [5], in assay [6], in assay [7] and in assay [8] was inactive.
As for `CS(=O)(=O)CCNCc1cccc(-c2cc3c(Nc4ccc5c(cnn5Cc5ccccc5)c4)ncnc3s2)c1`, the growth inhibition in assay [1] and in assay [4] was 101% (active) in each case. Moreover, the results for the inhibition in assay [2] and in assay [3] were 36% and 2%, respectively. Besides, the outcome in assay [5], in assay [6], in assay [7] and in assay [8] was inactive.
`O=C(NC1CCCCCC1)[C@@H]1CCCN1C(=O)c1ccc(O)c(-c2ccc(Cl)c(Cl)c2)c1`: the growth inhibition in assay [1] was 98% (active); in assay [4] it was 99% (active). The inhibition in assay [2] is -2%; in assay [3], -7%. Besides, the outcome in assay [5], in assay [6], in assay [7] and in assay [8] was inactive.
On to `O=C1Nc2cccc3c2C1(CCCCN1CCC(c2c(-c4ccccc4)[nH]c4ccccc24)CC1)CCC3` (configuration not stated), for which the growth inhibition is 33% in assay [1] and 84% (active) in assay [4]. Further, the inhibition in assay [2] is 18%; in assay [3] it was -1%. The outcome in assay [5], in assay [6], in assay [7] and in assay [8] was inactive.
For the molecule `Cc1ccccc1C1CCN(C2CCC(NC(=O)/C=C/c3ccc(F)c(F)c3)CC2)CC1` (configuration not stated), the growth inhibition was 7% in assay [1] and 93% (active) in assay [4]. For the same molecule, the inhibition in assay [2] is 34%; in assay [3], -1%. The result in assay [5], in assay [6], in assay [7] and in assay [8] was inactive.
As for `CCCCCCOc1ccc(C(N)=NCc2ccccc2)c2c1CCCC2`, the growth inhibition was 35% in assay [1] and 96% (active) in assay [4]. The inhibition is 62% (active) in assay [2] and -3% in assay [3]. Moreover, the outcome in assay [5], in assay [6], in assay [7] and in assay [8] was inactive.
For the molecule `CCOC(=O)C(=CNc1ccc(Cc2cnc(N)nc2N)cc1CC)C(=O)OCC`, the growth inhibition in assay [1] was 7%; in assay [4], 87% (active). Further, the inhibition in assay [2] is 47%; in assay [3] it was 1%. For the same molecule, the result in assay [5], in assay [6], in assay [7] and in assay [8] was inactive.
Take `O=C(COc1ccccc1Cc1ccccc1)Nc1cc(Cl)ccc1-n1cncn1`: the growth inhibition in assay [1] was 93% (active); in assay [4] it was 92% (active). The inhibition in assay [2] is 5%; in assay [3] it was -2%. The result in assay [5], in assay [6], in assay [7] and in assay [8] was inactive.
On to `Cc1cc(C(F)(F)F)cc(-n2ncc(-c3ccc(C(=O)NCc4ccccc4N)cc3)c2N)n1`, for which the growth inhibition in assay [1] is 89% (active); in assay [4], 99% (active). Also, the inhibition was 10% in assay [2] and 3% in assay [3]. Moreover, the result in assay [5], in assay [6], in assay [7] and in assay [8] was inactive.
`Clc1ccccc1CCNCC1CCN(CC2CCCCC2)CC1`: the growth inhibition in assay [1] is 38%; in assay [4], 97% (active). Also, the results for the inhibition in assay [2] and in assay [3] were 45% and -5%, respectively. Further, the result in assay [5], in assay [6], in assay [7] and in assay [8] was inactive.
With `O=C(Nc1ccc(Cl)cc1)Nc1cccc(-c2cc(CNCCc3ccccc3)oc2-c2ccncc2)c1`, the results for the growth inhibition in assay [1] and in assay [4] were 92% (active) and 101% (active), respectively. Also, the inhibition in assay [2] was 40%; in assay [3], 1%. Besides, the result in assay [5], in assay [6], in assay [7] and in assay [8] was inactive.
`Cc1cc(-c2ccc(CNCc3ccc(F)cc3)cc2)ccc1S(=O)(=O)NCCN1CCCC1`: the results for the growth inhibition in assay [1] and in assay [4] were 41% and 100% (active), respectively. For the same molecule, the inhibition in assay [2] is 95% (active); in assay [3] it was -1%. The result in assay [5], in assay [6], in assay [7] and in assay [8] was inactive.
Take `Cc1cc(NC(=O)N=C(N)N)ccc1Cl`: the growth inhibition in assay [1] was 15%; in assay [4] it was 100% (active). Further, the inhibition was 11% in assay [2] and 2% in assay [3]. In addition, the result in assay [5], in assay [6], in assay [7] and in assay [8] was inactive.
`CN(C)CCN(C)Cc1ccc(-c2ccc(NC(=O)c3cccc(Cl)c3)cc2)cc1`: the results for the growth inhibition in assay [1] and in assay [4] were 54% (active) and 94% (active), respectively. Moreover, the figures for the inhibition in assay [2] and in assay [3] were 50% (active) and 1%, respectively. Further, the outcome in assay [5], in assay [6], in assay [7] and in assay [8] was inactive.

As a reminder, the inhibition is the drop in the measured response relative to a control, in per cent.
